Inconclusive results are not listed. Where a call stands in place of a potency, no number is given. Values without a mark were called inactive. Calls of active or inactive are those of the source. Calls follow the shape of the dose curve; as a rule, active = well fitted curve in the direction sought with a large enough effect; inconclusive = small, poorly fitted or top-dose-only effect, or another doubt; inactive = no such curve, though single readings can be large; an effect the other way counts as inactive or inconclusive.
Columns and labels:
[1] = target: Cellular tumor antigen p53 (Homo sapiens) (UniProt P04637); assay: Primary qHTS for small molecule compounds that upregulate eGFP-tagged delta133p53alpha (in N-terminal) cells. (AID 2060322); conditions: NCI-H358 eGFP-delta133p53alpha fluorescence, 24 h; activation: active compounds read high; also: nearly all actives have a fitted effect of over 75% in size; also: potency is read from the fitted curve at half-maximal effect; as to activation: series mostly up to about 56 µM
Chain of Cellular tumor antigen p53 (Homo sapiens) (P04637 whole entry, looked up): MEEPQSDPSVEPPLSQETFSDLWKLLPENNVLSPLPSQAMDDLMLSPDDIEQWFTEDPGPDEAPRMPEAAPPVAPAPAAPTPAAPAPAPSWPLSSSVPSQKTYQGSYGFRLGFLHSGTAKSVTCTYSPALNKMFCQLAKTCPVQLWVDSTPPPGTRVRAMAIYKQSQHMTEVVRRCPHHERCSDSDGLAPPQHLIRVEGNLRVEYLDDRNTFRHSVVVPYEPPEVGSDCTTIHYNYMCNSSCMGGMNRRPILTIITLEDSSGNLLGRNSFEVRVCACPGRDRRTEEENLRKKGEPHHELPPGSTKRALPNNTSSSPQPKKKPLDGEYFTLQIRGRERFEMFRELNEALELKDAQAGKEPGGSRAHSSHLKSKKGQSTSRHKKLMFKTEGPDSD
Outline: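 NCI-H358 cells pre-induced 24 h with 10 ng/ml doxycycline to express N-terminal eGFP-delta133p53alpha, then dosed 24 h at 37C without doxycycline; fixed, Hoechst-stained, GFP intensity by laser scanning cytometry, normalized to DMSO (0%) and 57.5 uM 5-azacytidine (100%).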

[2] = target: Aldehyde dehydrogenase, mitochondrial (Homo sapiens) (UniProt P05091); assay: qHTS for Inhibitors of the Aldehyde Dehydrogenase Family (ALDH2) Primary screen (AID 2061308); also: nearly all actives have a fitted effect of over 55% in size
[3] = target: Retinaldehyde dehydrogenase 3 (Homo sapiens) (UniProt P47895); assay: qHTS for Inhibitors of the Aldehyde Dehydrogenase Family (ALDH1A3) Primary screen (AID 2061315)

| Compound | activation [1] | Potency [2] | Potency [3] | activity change, negative = inhibition [2] | activity change, negative = inhibition [3] | Potency [1] |
| --- | --- | --- | --- | --- | --- | --- |
| O=C(CCCCCCCCC#CI)Oc1ccccc1 | -8.33% | inactive | inactive | – | – | – |
| COc1cc(O)c2c(c1Cl)CC(C)OC2=O (stereo unspecified) | 7.14% | inactive | inactive | – | – | – |
| C[C@@]1(C(=O)O)CCC[C@@]2(C)C3=CC[C@H]4C[C@@]3(CC[C@H]12)CC4(O)CO (stereo partly specified) | -2.29% | inactive | inactive | – | – | – |
| C=C(COC(=O)C(O)C(O)CN)C12OC1C1(C)C(=CC2=O)C(O)C(O)CC1C (stereo unspecified) | -7.63% | inactive | inactive | – | – | – |
| C[C@@H]1CC[C@]2(C(=O)O[C@@H]3O[C@H](CO)[C@@H](O)[C@H](O)[C@H]3O)CC[C@]3(C)C(=CCC4[C@@]5(C)C[C@@H](O)[C@H](O)C(C)(C)C5CC[C@]43C)C2[C@]1(C)O (stereo partly specified) | -17.6% | inactive | inactive | – | – | – |
| COc1cc(/C=C/CO)ccc1O[C@@H]1O[C@H](CO)[C@@H](O)[C@H](O)[C@H]1O | -6.25% | inactive | inactive | – | – | – |
| Cn1cc(C2=C(c3coc4ccccc34)C(=O)NC2=O)c2cc(Br)ccc21 | -23.2% | inactive | inactive | – | – | – |
| CC1OC(O[C@@H]2[C@@H](O)[C@H](OC(=O)[C@]34CCC(C)(C)C[C@H]3C3=CCC5[C@@]6(C)CC[C@H](O[C@@H]7O[C@H](C(=O)O)[C@@H](O)[C@H](O[C@@H]8OC[C@@H](O)[C@H](O)[C@H]8O)[C@H]7O[C@@H]7O[C@H](CO)[C@H](O)[C@H](O)[C@H]7O)[C@@](C)(C=O)C6CC[C@@]5(C)[C@]3(C)C[C@H]4O)O[C@H](C)[C@@H]2OC2OC(C)C(OC3OCC(O)C(O)C3O)C(O)C2O)C(O)C(O)C1O (stereo partly specified) | -3.57% | – | – | 9.81% [at 11.2 µM] | 5.21% [at 11.2 µM] | – |
| CC(=O)OC[C@]12[C@H](OC(C)=O)C(=O)[C@@H]3[C@@H](OC(C)=O)[C@@]14O[C@@]3(C)COC(=O)c1cccnc1[C@@H](C)[C@H](C)C(=O)O[C@@H]([C@H](O)[C@@H]2OC(C)=O)[C@]4(C)O | 6.25% | inactive | inactive | – | – | – |
| COc1c2c(c(C)c3c1C(=O)OC3)O[C@@]1(C)C[C@@H](OC(C)=O)[C@]34O[C@](OC)(CC[C@]3(C)[C@H]1C2)OC4(C)C | -5.36% | inactive | inactive | – | – | – |
| C1=Cc2ccccc2C(=C2CCN(CCCCc3nn[nH]n3)CC2)c2ccccc21 | -3% | inactive | inactive | – | – | – |
| C1CCC[C@H]2CCCN3CC[C@@H](CCCCCC[C@@H]4CCCN5CC[C@@H](CC1)O[C@@H]45)O[C@@H]23 | -4.33% | – | – | 3.01% [at 0.092 µM] | -7.72% [at 0.092 µM] | – |
| C=CC(C)(O)C(O)CC1C(C)(O)C(O)C(O)C2C(C)(C)CCCC21C (stereo unspecified) | -20.6% | inactive | inactive | – | – | – |
| C=C1C(=O)O[C@@H]2/C=C(\C)CC/C=C(\C)CC[C@@H]12 | – | inactive | inactive | – | – | 21.3 µM (active) |
| CCn1cc(C2=NOC(C(=O)Nc3c(C)n(C)n(-c4ccccc4)c3=O)C2)c(C)n1 (stereo unspecified) | 9% | inactive | inactive | – | – | – |
| C=C(C)[C@@H]1CC[C@]2(C(=O)O)CC[C@]3(C)[C@H](CCC4[C@@]5(C)CCC(=O)C(C)(C)C5C(O)C[C@]43C)C12 (stereo partly specified) | 13% | inactive | inactive | – | – | – |
| NC(=O)Nc1cc(-c2cccc(F)c2)sc1C(=O)NC1CCCNC1 (stereo unspecified) | – | inactive | inactive | – | – | 19 µM (active) |
| CC1=C2C[C@@]3(C)C(CCC[C@@H]3C)C(O)C2(O)OC1=O (stereo partly specified) | 0% | inactive | inactive | – | – | – |
| CC1C(=O)OCC2=CCN3CCC(OC(=O)C(C)(O)C1(C)O)C23 (stereo unspecified) | -5.36% | inactive | inactive | – | – | – |
| O=S(=O)(NCc1ccccn1)c1ccc(Br)c2ccccc12 | 0.333% | inactive | inactive | – | – | – |
| CO[C@H]1C[C@@H]2CC[C@@H](C)[C@@](O)(O2)C(=O)C(=O)N2CCCC[C@H]2C(=O)O[C@H]([C@H](C)C[C@@H]2CC[C@H](n3cnnn3)[C@H](OC)C2)CC(=O)[C@H](C)/C=C(\C)[C@@H](O)[C@@H](OC)C(=O)[C@H](C)C[C@H](C)/C=C/C=C/C=C/1C | 1% | inactive | inactive | – | – | – |
| CN(C)CC#CCCC(=O)C(O)(c1ccccc1)C1CCC1 (stereo unspecified) | 8.33% | inactive | inactive | – | – | – |
| CC(CCO)CCC1C2(C)CCCC(C)(C)C2CC[C@@]1(C)O (stereo partly specified) | 18.3% | inactive | inactive | – | – | – |
| C[C@@H]1O[C@@H](OC[C@H]2O[C@@H](OC(CCCCc3ccc(O)cc3)CCc3ccc(O)cc3)[C@H](O)[C@@H](O)[C@@H]2O)[C@H](O)[C@H](O)[C@H]1O (stereo partly specified) | 6.11% | inactive | inactive | – | – | – |
| COc1ccc(/C=C/C(=O)O[C@@H]2[C@@H](OC(C)=O)[C@@H](OC(C)=O)[C@H](O[C@H]3[C@@H]4C=CO[C@@H](O[C@@H]5O[C@H](CO)[C@@H](O)[C@H](O)[C@H]5O)[C@@H]4[C@@]4(CO)O[C@@H]34)O[C@H]2C)cc1O | -16% | inactive | inactive | – | – | – |
| C=CC(C)(CCC=C(C)C)O[C@@H]1O[C@H](CO)[C@@H](O)[C@H](O)[C@H]1O (stereo partly specified) | 3.57% | inactive | inactive | – | – | – |

| Compound | activation [1] | Potency [2] | Potency [3] | activity change, negative = inhibition [2] | activity change, negative = inhibition [3] | Potency [1] |
| --- | --- | --- | --- | --- | --- | --- |
| CO[C@H]1O[C@@H]2O[C@@]3(C)CCC4[C@H](C)CCC([C@H]1C)[C@]42OO3 (stereo partly specified) | 11.7% | inactive | inactive | – | – | – |
| Cc1c(N2C(=O)c3ccc(C(=O)O)cc3C2=O)c(=O)n(-c2ccccc2)n1C | -5% | inactive | inactive | – | – | – |
| O=C(O)CCc1c(C(=O)O)[nH]c2cc(Cl)cc(Cl)c12 | 3% | inactive | inactive | – | – | – |
| O=C(NCC(O)CO)c1ccncc1Nc1ccc(I)cc1F (stereo unspecified) | 19.6% | inactive | inactive | – | – | – |
| Cn1nccc1-c1ccccc1Oc1ccc(S(=O)(=O)Nc2nccs2)cc1C#N | 3.67% | inactive | inactive | – | – | – |
| C/C=C(\C)C(=O)OCC1OC(OC2OC(CO)C(O)C(O)C2O)C(O)C(O)C1O (stereo unspecified) | -16.8% | inactive | inactive | – | – | – |
| C=CC1(C)CC2=CCC3C(C)(C(=O)O)CCCC3(C)C2CC1OC(C)=O (stereo unspecified) | -14.5% | inactive | inactive | – | – | – |
| CC(=O)OC1CC(C)(C(=O)O)CC2C3=CC(=O)C4C5(C)CCC(OC6OC(C(=O)O)C(O)C(O)C6OC6OC(C(=O)O)C(O)C(O)C6O)C(C)(C)C5CCC4(C)C3(C)CCC12C (stereo unspecified) | -4.46% | inactive | inactive | – | – | – |
| CC1=C(C(=O)OC2OC(COC3OC(CO)C(O)C(O)C3O)C(O)C(O)C2O)C(C)(C)CCC1 (stereo unspecified) | -14.5% | inactive | inactive | – | – | – |
| C/C(=C\CO)CC/C=C(\C)C(=O)O[C@H]1[C@H](OC2OC=C(C(=O)O)C3CCC(C)(O)C23)O[C@H](CO)[C@@H](O)[C@@H]1O (stereo partly specified) | -22.3% | inactive | inactive | – | – | – |
| C=C(C)[C@@H]1CC[C@]2(C(=O)O)CC[C@]3(C)C(CCC4[C@@]5(C)C[C@@H](O)[C@H](O)C(C)(C)C5CC[C@]43C)C12 (stereo partly specified) | -10.7% | inactive | inactive | – | – | – |
| CCC(C)/C=C(C)/C=C/C1=CC2=C(Cl)C(=O)C(C)(OC(C)=O)C(=O)C2=CN1C(CCC(=O)O)C(=O)O (stereo unspecified) | -13% | inactive | inactive | – | – | – |
| NC(=O)C1=CC2C3C=CC2C(OC3=O)O1 (stereo unspecified) | 27.5% | inactive | inactive | – | – | – |
| C[C@@]12CC3(S(=O)(=O)O)OC(O1)[C@]1(COC(=O)c4ccccc4)[C@H]3C[C@]21O[C@@H]1O[C@H](CO)[C@@H](O)[C@H](O)[C@H]1O | 14.5% | inactive | inactive | – | – | – |
| C=C1C(=O)O[C@@H]2C3=C(C)CCC[C@]3(C)CC[C@@]12O | – | inactive | inactive | – | – | 16.9 µM (active) |
| CC(C)=CCc1c(O)cc2oc3cc(C)cc(O)c3c2c1C | -21.4% | inactive | inactive | – | – | – |
| CN1C(=O)N(c2cc(Cl)cc(Cl)c2)C(=O)[C@@]1(C)Cc1ccc(Br)cc1 | 5% | inactive | inactive | – | – | – |
| CC(=O)NC(C(=O)OC1CCC(C)(C)C2CC=C3C(=O)OCC3C12C)C(C)C (stereo unspecified) | 9.16% | inactive | inactive | – | – | – |
| C=C1[C@H]2CCC3[C@]4(C)CCC[C@@](C)(C(=O)O)C4CC[C@]3(C2)[C@H]1OC(C)=O (stereo partly specified) | -17.6% | inactive | inactive | – | – | – |
| CC1=CC[C@]2(C(=O)O[C@@H]3O[C@H](CO[C@@H]4O[C@H](CO)[C@@H](O[C@@H]5O[C@@H](C)[C@H](O)[C@@H](O)[C@H]5O)[C@H](O)[C@H]4O)[C@@H](O)[C@H](O)[C@H]3O)CC[C@]3(C)C(CCC4[C@@]5(C)C[C@@H](O)[C@H](O)[C@@](C)(CO)C5CC[C@]43C)C2C1C (stereo partly specified) | -13% | inactive | inactive | – | – | – |
| C=C(C)[C@@H]1CC[C@]2(C)CC[C@]3(C)[C@H](CC[C@@H]4[C@@]5(C)CC[C@@H](O)C(C)(C)[C@@H]5CC[C@]43C)[C@@H]12 | 17.6% | inactive | inactive | – | – | – |
| O=C(NCCCc1ccccc1)c1cccc(-c2cc(O)c3ncccc3c2)c1 | 7.67% | inactive | inactive | – | – | – |
| O=C(Nc1ccc(N(Cc2ccsc2)C(=O)Cn2nnc3ccccc32)cc1)C1CC1 | 11.6% | inactive | inactive | – | – | – |
| C=C1CCC2C(C)(C(=O)O)CCCC2(C)C1CCC(C)CC(=O)O (stereo unspecified) | -3.57% | inactive | inactive | – | – | – |
| Cc1coc2c1CC1OC1(C)CCC1OC1(C)C2 (stereo unspecified) | 4.46% | inactive | inactive | – | – | – |
| C/C(=C\C=C\C(C)C1CCC2(C)C3CCC4C(C)(C)C(=O)CCC45CC35CCC12C)C(=O)O (stereo unspecified) | 5.36% | inactive | inactive | – | – | – |
